Sampled rows, rich in hits. Any-hit rate of the full collection: about 11%.
FLuc inh-1: Firefly luciferase inhibition profiling of diverse chemical library using quantitative high-throughput screening. AID 1347043, 2019. 76,000 tested, 2.5% active. Luciferin 4-monooxygenase (Photinus pyralis), P08659. Potency, µM (titrated, usually from 115 µM), usual class: inhibitors. purified P. pyralis luciferase, luminescence, biochemical; also: nearly all actives have a fitted effect of over 65% in size
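Biochemical qHTS: compound (6-point titration) added to 10uM D-luciferin plus 10uM ATP in Tris acetate pH 7.5 buffer with Mg, Tween-20 and BSA, then purified enzyme at 10nM; light output imaged.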
HEK293 tox: Cytotoxic Profiling in HEK 293 Cell Line of Diverse Libraries Using Quantitative High-Throughput Screening | Potency, µM (titrated, usually from 115 µM), usual class: inhibitors | 94,000 tested, 6.6% active | HEK 293 viability, ATP luminescence (CellTiter-Glo), 48-72 h; also: nearly all actives have a fitted effect of over 60% in size
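Luminescence from cellular ATP, measured with CellTiter-Glo, indicates HEK 293 viability. Cells plated at 250 cells/well are treated with compound for 48 or 72 hr at 37 degree Celsius before reagent addition.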
NPR1 antag: Natriuretic polypeptide receptor (hNpr1) antagonism - Primary qHTS; AID 1347048, 2019; 76,000 tested, 1.6% active; HEK293 hNpr1 GloSensor cGMP, ANP-stimulated luminescence; Potency, µM (titrated, usually from 46.3 µM), usual class: inhibitors; Atrial natriuretic peptide receptor 1 (Homo sapiens), P16066; calls by dose curve; also: nearly all actives have a fitted effect of over 60% in size
Target sequence (P16066 whole entry, looked up): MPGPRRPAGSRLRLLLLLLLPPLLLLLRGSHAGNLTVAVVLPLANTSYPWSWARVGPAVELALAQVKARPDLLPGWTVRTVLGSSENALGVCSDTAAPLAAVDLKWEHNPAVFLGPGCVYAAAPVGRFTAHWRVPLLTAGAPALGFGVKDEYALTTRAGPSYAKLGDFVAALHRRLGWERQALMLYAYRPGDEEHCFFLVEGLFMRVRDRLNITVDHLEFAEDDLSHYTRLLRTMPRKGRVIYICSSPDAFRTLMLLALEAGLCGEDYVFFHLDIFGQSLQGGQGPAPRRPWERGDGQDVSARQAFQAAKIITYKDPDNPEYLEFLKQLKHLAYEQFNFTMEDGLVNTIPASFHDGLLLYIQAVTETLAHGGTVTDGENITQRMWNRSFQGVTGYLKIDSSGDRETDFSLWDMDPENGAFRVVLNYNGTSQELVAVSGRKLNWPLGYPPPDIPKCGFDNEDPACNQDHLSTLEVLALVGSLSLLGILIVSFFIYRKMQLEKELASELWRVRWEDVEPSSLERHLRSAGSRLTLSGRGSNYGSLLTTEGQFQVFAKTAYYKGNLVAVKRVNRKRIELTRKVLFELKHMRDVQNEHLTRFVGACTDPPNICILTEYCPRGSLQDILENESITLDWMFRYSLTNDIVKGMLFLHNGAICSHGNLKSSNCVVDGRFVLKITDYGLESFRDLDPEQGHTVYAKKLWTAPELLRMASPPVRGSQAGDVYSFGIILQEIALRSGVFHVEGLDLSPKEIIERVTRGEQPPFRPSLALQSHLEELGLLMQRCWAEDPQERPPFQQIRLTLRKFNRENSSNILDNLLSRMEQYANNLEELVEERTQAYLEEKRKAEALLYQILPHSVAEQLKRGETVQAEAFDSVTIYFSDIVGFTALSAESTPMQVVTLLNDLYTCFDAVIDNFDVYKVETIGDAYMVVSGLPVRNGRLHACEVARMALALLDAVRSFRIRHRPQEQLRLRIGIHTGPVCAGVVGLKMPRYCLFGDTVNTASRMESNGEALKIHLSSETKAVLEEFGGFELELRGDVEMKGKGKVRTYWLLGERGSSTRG
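Compound pre-incubated 30 min at room temperature on GloSensor-loaded HEK293 cells stably carrying hNpr1 and the pGS-40F cGMP biosensor. Stimulation uses hNppA at 0.1 nM final; luminescence is taken at baseline and 20 min post-agonist.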
NIH3T3 tox: Cytotoxic Profiling in NIH 3T3 Cell Line of Diverse Libraries Using Quantitative High-Throughput Screening | 94,000 tested, 4.3% active | Potency, µM (doses to about 96.7 µM), actives largely listed as inhibitors | AID 1345082, 2018 | NIH 3T3 viability, CellTiter-Glo ATP luminescence, 48-72 h; also: nearly all actives have a fitted effect of over 55% in size
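ATP-dependent luminescence (CellTiter-Glo) served as the viability signal for NIH 3T3 cells treated with compound for 48 or 72 hr at 37 °C.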
FLuc SDR -ATP: Firefly luciferase (FLuc-C-HiBiT) SDR gain of signal screen - without ATP; AID 1963318, 2024; Purified FLuc-C-HiBiT, Nano-Glo HiBiT luminescence, no ATP; shares compounds with FLuc inh-1; Potency, µM (series often up to 32.7 µM), actives largely listed as activators; 1,300 tested, 7.8% active; also: nearly all actives have a fitted effect of over 55% in size
FLuc SDR ATP: Firefly luciferase (FLuc-C-HiBiT) SDR gain of signal screen - plus ATP. shares compounds with FLuc inh-1. purified FLuc-C-HiBiT + ATP, HiBiT complementation luminescence. Potency, µM (titrated, usually from 32.7 µM), usual class: activators. 1,300 tested, 8.7% active;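 also: signal reports ligand binding via conformational change of the enzyme rather than luciferase catalysis; nearly all actives have a fitted effect of over 55% in size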
FLuc inh-2: Firefly luciferase (FLuc-C-HiBiT) enzymatic inhibition screen - Functional assay; purified FLuc-C-HiBiT enzyme, luciferin luminescence; 1,300 tested, 42% active; shares compounds with FLuc inh-1; Potency, µM (titrated, usually from 32.7 µM), most hits filed as inhibitors; also: nearly all actives have a fitted effect of over 70% in size
Hits are given with their value; 0 = inactive; ? = inconclusive; - = not tested or not shown. Unless noted, calls follow the shape of the dose curve; as a rule, active = well fitted curve in the direction sought with a large enough effect; inconclusive = small, poorly fitted or top-dose-only effect, or another doubt; inactive = no such curve, though single readings can be large; an effect the other way counts as inactive or inconclusive.

SMILES	FLuc inh-1	HEK293 tox	NPR1 antag	NIH3T3 tox	FLuc SDR -ATP	FLuc SDR ATP	FLuc inh-2
COc1cc(CN2CC[C@@H]3CN(S(C)(=O)=O)[C@@H]3C2)ccc1F	0	0	0	0	-	-	-
CC(C)CNC(=O)C1CCN(C(=O)c2ncn3c2COC(c2ccc(F)cc2)C3)CC1 (stereo unspecified)	?	0	0	0	-	-	-
CCOc1cccc(CNC(=O)C2CCN(C(=O)c3ncn4c3COC(c3ccccc3)C4)CC2)c1 (stereo unspecified)	14.1µM	0	0	0	0	?	?
Cc1ccc(-c2cc3c(=O)n(CCNC(=O)c4cccc(Cl)c4)ccn3n2)c(C)c1	1.6µM	?	?	?	0	?	3.9µM
COc1ccc(C(=O)N2CCC(C(=O)N3CCC(N4Cc5cccn5C4=O)CC3)CC2)cc1	-	0	-	0	-	-	-
C=CCOCC(O)CN1CCC(=O)N(Cc2ccco2)Cc2c1ccc(OC)c2OCC=C (stereo unspecified)	-	?	-	0	-	-	-
Cc1cn2nc(C(=O)NCc3cccc(Cl)c3)cc2c(N(C)Cc2ccccc2)n1	0	?	0	?	-	-	-
COC(=O)CNC(=O)c1nc2cccnc2n(Cc2ccccc2OC)c1=O	-	0	-	0	-	-	-
CCN(CC)c1cc(CCC(=O)O)ccn1	6.31µM	0	0	0	0	1.57µM	1.4µM
CC1(C)C[C@H]2C[C@@H](O)[C@H](N3CCN(c4cccc(Cl)c4)CC3)[C@]2(O)CO1	-	?	-	0	-	-	-
Cc1ccc(-c2cc3c(=O)n(CCNC(=O)c4nccc5ccccc45)ccn3n2)c(C)c1	3.5µM	45µM	0	?	0	0	8.8µM
COc1cc(NC(=O)Nc2cccc(-c3ccc(N4CCOCC4)nn3)c2)cc(OC)c1	0.71µM	?	?	32µM	?	?	1.8µM
OCC1CN(c2ncccn2)CC12CCN(Cc1ccc3cc[nH]c3c1)CC2 (stereo unspecified)	0	0	0	0	-	-	-
CC(C)S(=O)(=O)c1ncc(CN(C)Cc2cnn(C)c2)n1CCc1ccccc1	0	0	0	0	-	-	-
Cc1ccccc1C(=O)NC1CCN(c2nc3ncccc3o2)C1 (stereo unspecified)	-	0	-	0	-	-	-
COc1ccc(-c2noc([C@@H]3C[C@H](NCc4ccccn4)CN3C)n2)cc1	13µM	100µM	?	?	0	0	?
COc1ccc(CCNC(=O)c2cc(-c3cc(Cl)cc(Cl)c3)c3nncn3n2)cc1	-	0	-	0	-	-	-
Fc1ccc(-c2cc3c(cn2)CN(Cc2ccncc2)CCN3)cc1Cl	1.78µM	56.2µM	?	?	0	0	18µM
COc1ccc(-n2nc3ccc(NC(=O)c4c(OC)cccc4OC)cc3n2)cc1	-	-	-	-	0	0	0
COc1ccc(CN2CCNc3cc(-c4ccccc4)ncc3C2)cn1	14.1µM	?	0	?	0	0	?
O=C(NCCN1CCOCC1)c1c(-c2ccccc2)cc(=O)n2c1CCC2	-	0	-	0	-	-	-
Cc1cc(NC(=O)c2ccccc2F)ccc1-c1nc2ccccc2s1	-	-	-	-	0	0	?
COCCCn1c(=O)c(C(=O)N2CCN(C(=O)c3ccc(C(F)(F)F)cc3)CC2)nc2cccnc21	-	0	-	0	-	-	-
